From PubChem
FMDV inh: antivirals against foot and mouth disease virus; Potency, µM (highest dose often 57.9 µM), for inactives: top-dose activity change, negative = inhibition, hits mostly inhibitors; actives 1.2% (n = 410,000); FMDV antiviral cell-based qHTS; AID 1159524; calls by dose curve; tested in HEK293T cells; also: read-out not given here; potency is read from the fitted curve at half-maximal effect; % is scaled to controls: 0 for no effect and ±100 for the full control effect; nearly all actives have a fitted effect of over 45% in size
CHX counter: counter-screen hit for Shiga toxin inhibitors, cycloheximide | max response, % | AID 2314 | actives 12% (n = 300,000) | cell reporter, cycloheximide protein synthesis inhibition counterscreen; in the data active = max response mostly above about 13%, no sharp cut-off; inactive = mostly below about 14%; also: read at 38.3 µM for the half of the compounds with a filed dose; 0% is about no effect
Shiga inhibitor: Shiga toxin inhibition; Vero cells, Shiga toxin protein synthesis inhibition reporter; inhibition, % at 38.7 µM; actives 9.2% (n = 290,000); AID 2315; in the data active = inhibition mostly above about 28%, no sharp cut-off; inactive = mostly below about 43%; also: 0% is about no effect
HCV inh: blocks hepatitis C virus. Potency, µM (top dose mostly 41.8 µM), without a hit: at the top dose activity change, negative = inhibition, most hits filed as inhibitors. Huh7.5.1 HCVcc-Cre infection, luciferase reporter, 44 h. actives 3.4% (n = 340,000). AID 651820; active = well fitted inhibition curve with a large enough effect; inconclusive = small, poorly fitted or top-dose-only effect, or another doubt; inactive = no such curve, though single readings can be large or run the other way; also: potency is read from the fitted curve at half-maximal effect; % is scaled to controls: 0 for no effect and ±100 for the full control effect
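Compounds are dispensed onto cells plated 4 h earlier at 1,000 per well, with HCVcc-Cre virus (about 0.5 moi) added next. Following 44 h of culture, luminescent signal is measured for 15 sec after 15 min with substrate at room temperature.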
Lassa entry inh: Lassa virus entry inhibition; Lassa virus pseudotype entry inhibition, cell reporter; actives 1.2% (n = 300,000); AID 540256; Potency, µM (series often up to 37.9 µM), without a hit: at the top dose activity change, negative = inhibition, most hits filed as inhibitors; calls by dose curve; tested in HEK293 cells; also: potency is read from the fitted curve at half-maximal effect; % is scaled to controls: 0 for no effect and ±100 for the full control effect; nearly all actives have a fitted effect of over 50% in size
MARV entry inh: Marburg virus entry inhibition; actives 1.8% (n = 300,000); AID 540276; Marburg virus pseudotyped entry inhibition, cell reporter; Potency, µM (top dose mostly 37.8 µM), inactives show top-dose activity change, negative = inhibition, usual class: inhibitors; calls by dose curve; tested in HEK293 cells; also: potency is read from the fitted curve at half-maximal effect; % is scaled to controls: 0 for no effect and ±100 for the full control effect
The depositor's hits bear a star; u = inconclusive; x = no result given; ! = not active in a repeat; [ ] = another dose, or the depositor's remark. This is a sample that favours compounds with a hit; in the whole collection about 13% have one here.

SMILES	FMDV inh	CHX counter	Shiga inhibitor	HCV inh	Lassa entry inh	MARV entry inh
COc1ccc(N(CC(=O)Nc2ccc3c(c2)OCO3)S(=O)(=O)c2ccccc2)c(OC)c1	39.4%	-3.5	-1.5	u	-15.3%	0.0%
CN(C)c1cccc(C(=O)Nc2nnc(Cc3ccccc3)s2)c1	26.1%	26.1*	96.1*	u	u	u
Cc1ccc(OCc2cc(C(=O)N3CCCC3)no2)cn1	2.0%	44.1*	74.2*	u	u	u
CCOC(=O)Cc1csc(NC(=O)c2c(C)noc2C)n1	-27.8%	x	x	-7.7%	x	x
NC(=O)c1ccccc1OCCOc1ccc(Br)cc1	-0.8%	17.2*	56.5*	u	-29.6%[46.1 µM]	u
O=C(NNC(=O)c1ccccc1-c1ccccc1C(=O)O)c1cccc([N+](=O)[O-])c1	10.4%	0.4	-3.2	-0.3%	10.7%	-8.5%
Cc1ccc(C(=O)Nc2cccc(-c3nc(CNC(=O)[C@@H]4C[C@@H](C)NC(=S)N4)c(C)o3)c2)s1	29.0%	x	x	x	x	x
CCc1ccc(-c2nn(CC(=O)NC3CCCC3)c3c2cnc2ccc(F)cc23)cc1	40.3%	x	x	x	-1.3%[46.1 µM]	x
COc1cccc(C(=O)NC2CCN(C(=O)N3c4ccccc4Sc4ccccc43)CC2)c1	x	4.1	-5.1	u	u	10.3µM*
Cc1ccc(S(=O)(=O)N2CCN(c3ccccc3)CC2)s1	u	x	x	4.1%	x	x
Cc1ccc(NS(=O)(=O)c2ccccc2)c2c1CC(C)(C)O2	11.6%	-5.8	18.0	10µM*	u	u
Cc1cc(OCc2cc(C(=O)N(C)C(C)c3ccccn3)no2)cc(C)c1Cl (stereo not drawn)	20.4%	41.0*	101.8*	u	x	x
COc1ccccc1NS(=O)(=O)c1cccc(NC(=O)c2nn(C)c(=O)c3ccccc23)c1	-10.5%	x	x	u	x	x
O=C(NC1CC1)c1ccc(-c2nc3ccccc3s2)s1	u	23.5	38.0*	u	1.26µM*	1.41µM*
CCOC(=O)c1c(C)n(-c2ccc(F)cc2)c2ccc(O)cc12	u	-7.1	-12.6	8.91µM*	x	x
CCc1ccc2[nH]c(C(=O)Nc3ccc(C)c(F)c3)cc2c1	18.4%	17.5*	38.7*	-5.4%	0.5%[46.1 µM]	-5.5%[46.1 µM]
Cc1cc(N=Cc2c(O)n(-c3cccc(Cl)c3)c(=O)c3ccccc23)no1	-18.2%	-6.1	-7.0	15.6%	u	-24.7%
O=C(N/N=C1/CC2C=CCC12)c1ccco1 (stereo not drawn)	0.0%	72.4*	81.0*	7.6%	u	u
O=C(CSc1nnc(-c2cccs2)o1)Nc1cccc(C(F)(F)F)c1	-1.8%	x	x	x	1.8%[46.1 µM]	16.8%[46.1 µM]
CN1CCN(c2ncnc3c2ncn3[C@H]2CN(Cc3cccnc3)C[C@@H](CO)O2)CC1	-4.6%	x	x	x	x	x
O=C(CCCCl)Nc1nc(-c2ccc3c(c2)OCCO3)cs1	12.9%	30.9*	69.8*	-10.3%	u	18.1%[46.1 µM]
CCN1C(=O)[C@H]2[C@@H](c3ccc(OC)cc3)N[C@]3(CCCN(Cc4ccccc4)C3=O)[C@H]2C1=O	-17.4%	x	x	x	x	x
O=C(Nc1ccc2c(c1)N(S(=O)(=O)c1cccs1)CCC2)c1c(F)cccc1Cl	2.9%	x	x	14.1µM*	u	u
Nc1nc2sc3c(c2c(=O)s1)CCCC3	x	35.4*	62.7	-5.0%	8.5%	5.3%
CCOc1ccc(NC(=S)Nc2cc(C)[nH]n2)cc1	55.5%	26.9*	62.2*	-6.4%	-4.0%	-7.9%[46.1 µM]
SMILES	FMDV inh	CHX counter	Shiga inhibitor	HCV inh	Lassa entry inh	MARV entry inh
CCn1c(C)cc(C(=O)CSc2nnc(-c3ccco3)o2)c1C	28.5%	x	x	-1.3%	x	x
COc1cc(CCC(=O)Nc2sccc2C#N)cc(OC)c1OC	-26.8%	-6.1	-25.4	u	-4.1%[46.1 µM]	u
Cc1nn(-c2ccccc2)c(C)c1/C=N/NC(=O)c1ccccc1O	-5.9%	41.7*	38.2*	29.4%	8.9%	-1.7%
COc1ccc(/C=N/NC(=O)c2ccc3c(c2)OCO3)c(C(=O)O)c1OC	-3.1%	11.2*	24.5	-29.4%	x	x
O=C(O)CCSc1ccc2ccccc2n1	25.5%	13.2	29.9*!	7.8%	-8.7%	-1.8%[46.1 µM]
O=C(CCCN1CCC(O)(c2ccc(Br)cc2)CC1)c1ccc(F)cc1	-19.3%	x	x	u	x	x
CC1(C)CC(=O)C2=C(C1)N(c1ccccc1)C(=O)CC2c1ccsc1 (stereo not drawn)	-23.2%	-6.1	-10.1	-3.8%	x	x
CC(C)C[C@@H](CN1CCC[C@@H]1CN1C(=S)NC[C@@H]1Cc1ccccc1)N1C[C@H](Cc2ccc(O)cc2)N(CCc2ccccc2)C1=S	-4.6%	x	x	x	x	x
CCN(CC)c1ccc(NC(=O)C2CCCC2)cc1	31.8%	21.9	x	-10.7%	x	x
CC12CC(=O)C3C(CCC4=CC(=O)CCC43C)C1CC=C2CC(=O)O (stereo not drawn)	3.1%	x	x	13.4%	3.5%[46.1 µM]	u
COCC(=O)N1CCC2(CC1)CN(Cc1cc(C(F)(F)F)cc(C(F)(F)F)c1)C2	-0.9%	x	x	x	x	x
O=C(c1ccccc1)c1nc2c(n1O)CCCCC2	0.9%	32.0*	44.0*	-4.5%	19.5%[46.1 µM]	-0.5%[46.1 µM]
CCOC(=O)c1c(N)sc(C(=O)Nc2ccccc2)c1C	2.0%	25.7*	73.5*	11.2µM*	x	x
CCOC(=O)C1(CCOc2ccccc2)CCN(Cc2ccc(O)c(OC)c2)CC1	u	-4.0	-27.7	-17.5%	x	x
COc1ccc(OC(=O)/C=C/c2ccc([N+](=O)[O-])cc2)cc1	0.6%	-2.3	2.8	0.7%	7.3%[46.1 µM]	21.9%[46.1 µM]
CCCCN(C)C(=S)Nc1ccc2nc(N3CCN(CC)CC3)cc(C)c2c1	-8.8%	12.6	82.3*	-21.3%	x	x
CCc1cc(CNC(=O)c2cc(COc3ccc(C)nc3)on2)on1	26.0%	44.1*	59.2*	4.2%	2.1%	-0.8%
Cc1cccc(C)c1NC(=O)CNC(=O)c1ccc(COc2ccccc2)o1	4.9%	x	x	-1.3%	x	x
CNC(=S)N/N=C/c1c(C(=O)OC)cnn1-c1ccc(F)cc1F	u	-2.4	2.1	-10.1%	-1.9%	-19.7%[46.1 µM]
COC(=O)N1CCN(c2ccc(OC)cc2)CC1	-2.4%	9.4*	-19.3	0.1%	4.4%	13.9%
CC1CN(Cc2csc(-c3ccc(Cl)cc3)n2)CC(C)O1 (stereo not drawn)	-16.1%	47.3	116.8*	11.2µM*	-9.9%[46.1 µM]	u
COc1ccc(/C=N/NC(=O)c2ccc[nH]2)cc1	51.0%	29.3*	77.1*	0.7%	x	x
